The record followed here is PubChem BioAssay (NCATS).

Inconclusive results are not listed. Active and inactive are the calls of the source. Calls come from the whole dose curve; as a rule, active = well fitted inhibition curve with a large enough effect; inconclusive = small, poorly fitted or top-dose-only effect; inactive = flat fitted curve, though single readings scatter.
% is set by controls: 0 for no effect and ±100 for the full control effect.

In the experiment the target is Calcium and integrin-binding protein 1 (Homo sapiens) (UniProt Q99828). As to the kind of experiment: Primary qHTS for Identification of Calcium Integrin Binding Protein 1 (CIB1) Competitor (AID 1508620).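 Note: GST tagged CIB1 binding a fluorescein labelled alphaIIb integrin peptide tracer; top concentration of the series differs between compounds.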 The conditions noted are these: CIB1-GST / FITC-alphaIIb peptide fluorescence polarization; series mostly up to 114 µM; activity change, negative = inhibition: at the top concentration. In a few lines: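 Fluorescence polarization competition: CIB1-GST (1 uM final) preincubated with compound 15 min at room temperature, then FITC-labeled alphaIIb peptide (100 nM final) added for another 15 min. Polarization read at Ex 480/Em 540.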
Calcium and integrin-binding protein 1 (Homo sapiens), sequence (Q99828 whole entry, looked up): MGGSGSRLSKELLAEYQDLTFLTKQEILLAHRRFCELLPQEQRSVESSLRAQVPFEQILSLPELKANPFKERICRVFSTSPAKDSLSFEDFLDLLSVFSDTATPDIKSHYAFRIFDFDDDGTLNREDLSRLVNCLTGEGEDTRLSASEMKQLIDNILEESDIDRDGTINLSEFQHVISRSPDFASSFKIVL
(qHTS replaces the single test concentration by a dilution series.)
`c1nc(N2CCC(N3CCCC3)CC2)c2cc(-c3ccc4c(c3)OCO4)ccc2n1`: the “activity change, negative = inhibition” value was 4.16% (inactive). Then `CN(C)S(=O)(=O)c1ccc(-c2nc(NCc3ccc(-c4ccnc(C(F)(F)F)c4)cc3)c3ccccc3n2)cc1`, with 12.4% (inactive). Then `Cc1cc2c(s1)c1cnn(Cc3cc(C(F)(F)F)cc(Cl)c3F)c(=O)c1n2C`, with 2.08% (inactive). The result for `Cc1csc(CNc2ncnc3ccc(-c4ccccc4Cl)cc23)c1` reads 4.98% (inactive). As to `N#Cc1ccc(-c2ccc(CNc3ccc(N4CCC(C#N)CC4)cc3)o2)cc1`, the “activity change, negative = inhibition” value is -11.1% (inactive). Then `O=S1(=O)N=C(OCc2ccccc2)c2ccccc21`, with -4.07% (inactive); and `Cc1cc(C)nc(NC(=S)N2CCN(c3ccc4nncn4c3)CC2)c1`, with -7.09% (inactive). `CN(C)c1cnc2c(O)ccc(C(=O)O)c2c1`: the “activity change, negative = inhibition” value is -20% (inactive). Then `CCCCN1C(=O)c2ccccc2C1=O`, with 3.16% (inactive). Then `Cc1cc(-c2nnc3n2CCCCC3)c(C)n1-c1cccc(C#N)c1`, with 3.78% (inactive). On to `COc1cccc(CNc2ccc(S(=O)(=O)Nc3nccs3)cc2)c1O`, for which the “activity change, negative = inhibition” value is -18.2% (inactive). The result for `Cc1ccc(-c2ccc(=O)n(CC(=O)N(C)[C@@H](C)c3ccccc3)n2)cc1` reads -4.83% (inactive); that for `O=C1CCc2cc(S(=O)(=O)Nc3ccc4c(c3)CCC4)ccc2N1`, 6.39% (inactive). Then `CN(Cc1ccc(-c2ccc(C#N)cc2)o1)c1ccc(N2CCN(C(=O)OC(C)(C)C)CC2)cc1`, with -8.81% (inactive); and `O=C1CCCC2=C1C(c1[nH]ncc1Cl)N=C(Nc1nc3c(Cl)cccc3o1)N2` (stereo not drawn), with -2.81% (inactive). Then `Cn1nnnc1Sc1ncnc2scc(-c3ccccc3Cl)c12`, with -0.191% (inactive); and `Cc1ccccc1-c1nnc(NC(=O)Nc2ccc3ccccc3c2)s1`, with 8.35% (inactive). For the molecule `CCNC(=O)C1CCN(C(=O)C(C)(C)NC(=O)Nc2ccccc2Cl)CC1`, the “activity change, negative = inhibition” value was -2.15% (inactive).
